Measurements as given in PubChem BioAssay AID1159580 (chemical genetic matrix, 2015).
Hit rate of the full screen: of about 5,500 compounds, about 2,000 (36%) were called active. Inconclusive results (about 18%) are left out. Cut-off read from the data, not from the text of the source: active = normalized growth mostly below about 0.91 (no sharp cut-off); inconclusive = no clear call, values can overlap the other calls; inactive = mostly above about 0.92. The list shows a part of the results.

Assay: chemical genetic growth profiling, strain panel (AID 1159580);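 note: tested at 20 µM; growth read once vehicle control cultures reached saturation at 30 °C; 1 = growth at the plate median or of vehicle wells; lower values mean less growth of the strain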
Conditions: growth OD

Measured: normalized growth

C[C@@H]1CC[C@@]2(OC1)O[C@H]1CC3C4CC[C@H]5C[C@@H](O)CC[C@]5(C)C4CC[C@]3(C)[C@H]1[C@@H]2C (stereo not given in full)
inactive: S. cerevisiae deletion strains, locus YJR066W, strain TOR1, active compounds read low 0.945 | S. cerevisiae deletion strains, locus YJR075W, strain HOC1, active compounds read low 0.981 | S. cerevisiae deletion strains, locus YKL009W, strain mrt4, active compounds read low 0.991 | S. cerevisiae deletion strains, locus YKL068W, active compounds read low 0.981 | S. cerevisiae deletion strains, locus YKL085W, strain MDH1 (second series), active compounds read low 0.977 | S. cerevisiae deletion strains, locus YKL085W, strain MDH1, active compounds read low 0.977 | S. cerevisiae deletion strains, locus YKL160W, strain elf1, active compounds read low 0.996 | S. cerevisiae deletion strains, locus YKR001C, strain vps1, active compounds read low 0.987 | S. cerevisiae deletion strains, locus YKR026C, strain gcn3, active compounds read low 0.984 | S. cerevisiae deletion strains, locus YKR091W, strain srl3, active compounds read low 0.986 | S. cerevisiae deletion strains, locus YLL001W, strain dnm1, active compounds read low 1 | S. cerevisiae deletion strains, locus YLL026W, active compounds read low 0.988 | S. cerevisiae deletion strains, locus YLL041C, strain sdh2, active compounds read low 1 | S. cerevisiae deletion strains, locus YLR027C, strain aat2, active compounds read low 0.988 | S. cerevisiae deletion strains, locus YLR039C, strain RIC1, active compounds read low 1.01 | S. cerevisiae deletion strains, locus YLR058C, strain SHM2, active compounds read low 0.991 | S. cerevisiae deletion strains, locus YLR102C, strain apc9, active compounds read low 0.977 | S. cerevisiae deletion strains, locus YLR113W, strain HOG1, active compounds read low 0.999 | S. cerevisiae deletion strains, locus YLR221C, strain rsa3, active compounds read low 1.02 | S. cerevisiae deletion strains, locus YLR258W, strain gsy2, active compounds read low 1 | S. cerevisiae deletion strains, locus YLR262C, strain YPT6 (second series), active compounds read low 1.02 | S. cerevisiae deletion strains, locus YLR268W, strain sec22, active compounds read low 1 | S. cerevisiae deletion strains, locus YLR320W, strain mms22, active compounds read low 0.99 | S. cerevisiae deletion strains, locus YLR342W, strain FKS1, active compounds read low 0.976 | S. cerevisiae deletion strains, locus YLR357W, strain rsc2, active compounds read low 0.973 | S. cerevisiae deletion strains, locus YLR370C, strain arc18, active compounds read low 0.997 | S. cerevisiae deletion strains, locus YLR371W, strain rom2, active compounds read low 0.979 | S. cerevisiae deletion strains, locus YLR384C, strain iki3, active compounds read low 0.993 | S. cerevisiae deletion strains, locus YLR418C, strain cdc73, active compounds read low 0.973 | S. cerevisiae deletion strains, locus YML016C, strain PPZ1, active compounds read low 1 | S. cerevisiae deletion strains, locus YML032C, strain rad52, active compounds read low 0.997 | S. cerevisiae deletion strains, locus YML120C, strain ndi1, active compounds read low 1.01 | S. cerevisiae deletion strains, locus YML124C, strain tub3, active compounds read low 0.983 | S. cerevisiae deletion strains, locus YMR058W, strain fet3, active compounds read low 0.996 | S. cerevisiae deletion strains, locus YMR078C, strain ctf18, active compounds read low 0.969 | S. cerevisiae deletion strains, locus YMR125W, strain sto1, active compounds read low 0.984 | S. cerevisiae deletion strains, locus YMR129W, active compounds read low 0.987 | S. cerevisiae deletion strains, locus YMR205C, strain PFK2, active compounds read low 1 | S. cerevisiae deletion strains, locus YMR223W, strain ubp8, active compounds read low 0.979 | S. cerevisiae deletion strains, locus YMR231W, strain pep5, active compounds read low 0.998 | S. cerevisiae deletion strains, locus YMR263W, strain SAP30, active compounds read low 0.976 | S. cerevisiae deletion strains, locus YMR307W, strain GAS1, active compounds read low 1.23 | S. cerevisiae deletion strains, locus YNL067W, strain RPL9B, active compounds read low 0.974 | S. cerevisiae deletion strains, locus YNL071W, strain lat1, active compounds read low 0.996 | S. cerevisiae deletion strains, locus YNL183C, strain NPR1, active compounds read low 0.975 | S. cerevisiae deletion strains, locus YNL209W, strain ssb2, active compounds read low 0.983 | S. cerevisiae deletion strains, locus YNL233W, strain BNI4, active compounds read low 0.99 | S. cerevisiae deletion strains, locus YNL248C, strain rpa49, active compounds read low 1 | S. cerevisiae deletion strains, locus YNL250W, strain rad50, active compounds read low 0.955 | S. cerevisiae deletion strains, locus YNL271C, strain bni1, active compounds read low 0.983 | S. cerevisiae deletion strains, locus YNL298W, strain CLA4, active compounds read low 0.972 | S. cerevisiae deletion strains, locus YNL307C, strain MCK1, active compounds read low 0.989 | S. cerevisiae deletion strains, locus YNL322C, strain KRE1 (second series), active compounds read low 0.987 | S. cerevisiae deletion strains, locus YNL322C, strain KRE1, active compounds read low 0.987 | S. cerevisiae deletion strains, locus YNR049C, strain mso1, active compounds read low 0.983 | S. cerevisiae deletion strains, locus YNR052C, strain pop2, active compounds read low 0.962 | S. cerevisiae deletion strains, locus YOL006C, strain TOP1, active compounds read low 1.14 | S. cerevisiae deletion strains, locus YOL012C, strain htz1 0.991 | S. cerevisiae deletion strains, locus YOL147C, strain pex11, active compounds read low 0.978 | S. cerevisiae deletion strains, locus YOR001W, strain rrp6, active compounds read low 0.999 | S. cerevisiae deletion strains, locus YOR061W, strain CKA2, active compounds read low 0.996 | S. cerevisiae deletion strains, locus YOR069W, strain VPS5, active compounds read low 0.983 | S. cerevisiae deletion strains, locus YOR070C, strain gyp1, active compounds read low 0.965 | S. cerevisiae deletion strains, locus YOR080W, strain dia2, active compounds read low 0.996 | S. cerevisiae deletion strains, locus YOR083W, strain WHI5, active compounds read low 0.992 | S. cerevisiae deletion strains, locus YOR106W, strain vam3, active compounds read low 0.983 | S. cerevisiae deletion strains, locus YOR136W, strain idh2, active compounds read low 0.992 | S. cerevisiae deletion strains, locus YOR144C, strain elg1, active compounds read low 0.988 | S. cerevisiae deletion strains, locus YOR184W, strain ser1, active compounds read low 1.03 | S. cerevisiae deletion strains, locus YOR231W, strain MKK1, active compounds read low 0.998 | S. cerevisiae deletion strains, locus YOR265W, strain rbl2, active compounds read low 0.995 | S. cerevisiae deletion strains, locus YOR270C, strain vph1, active compounds read low 1.03 | S. cerevisiae deletion strains, locus YOR290C, strain snf2, active compounds read low 1.01 | S. cerevisiae deletion strains, locus YOR316C, strain cot1, active compounds read low 0.962 | S. cerevisiae deletion strains, locus YPL051W, strain arl3, active compounds read low 0.997 | S. cerevisiae deletion strains, locus YPL078C, strain atp4, active compounds read low 1 | S. cerevisiae deletion strains, locus YPL106C, strain sse1, active compounds read low 0.972 | S. cerevisiae deletion strains, locus YPL240C, strain hsp82, active compounds read low 0.977 | S. cerevisiae deletion strains, locus YPL256C, strain CLN2, active compounds read low 0.999 | S. cerevisiae deletion strains, locus YPR119W, strain clb2, active compounds read low 0.979 | S. cerevisiae deletion strains, locus YPR141C, strain kar3, active compounds read low 0.951 | S. cerevisiae deletion strains, locus YPR163C, strain tif3, active compounds read low 0.959 | S. cerevisiae deletion strains, locus YPR167C, strain met16, active compounds read low 0.985 | S. cerevisiae deletion strains, strain wtn01, active compounds read low 1.01 | S. cerevisiae strains, strain wild type, active compounds read low 1.01
